Structures are written as SMILES. The source made the active and inactive calls. The rule behind the calls is not given here.

The test deals with Protein kinase 7 (PK7), Plasmodium falciparum 3D7 (PF3D7_0213400) (UniProt Q7YTF7). As to the kind of experiment: inhibition of Plasmodium PK7 catalytic activity – biochemical, TCAMS antimalarial set, Kinase-Glo luminescence (AID 1159587). Conditions: recombinant PfPK7, Kinase-Glo ATP depletion luminescence.
Chain of Protein kinase 7 (PK7), Plasmodium falciparum 3D7 (PF3D7_0213400) (Q7YTF7 1-343): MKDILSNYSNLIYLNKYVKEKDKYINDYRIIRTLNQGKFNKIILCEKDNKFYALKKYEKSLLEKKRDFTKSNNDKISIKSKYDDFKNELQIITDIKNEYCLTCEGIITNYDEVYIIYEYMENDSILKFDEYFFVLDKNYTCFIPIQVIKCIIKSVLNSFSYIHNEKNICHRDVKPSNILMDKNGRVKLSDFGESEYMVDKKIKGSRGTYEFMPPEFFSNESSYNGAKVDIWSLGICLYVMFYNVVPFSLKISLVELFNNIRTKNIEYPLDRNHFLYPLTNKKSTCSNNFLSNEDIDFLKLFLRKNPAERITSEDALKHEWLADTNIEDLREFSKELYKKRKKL
As for `NS(=O)(=O)c1cccc(-c2ccc3nccc(-c4cccc(S(N)(=O)=O)c4)c3c2)c1`, the result was inactive.

For the compound `CC(=O)Nc1ccc(C(=O)Nc2cccc(-c3ccc(-c4nc5ccc(C(F)(F)F)cc5[nH]4)s3)c2)cn1`, the outcome was inactive.

On to `COC(=O)c1cccc(CN(CCC(O)(C(F)(F)F)C(F)(F)F)C(=O)CC2CCCC2)c1`, for which the outcome was inactive.

Turning to `Cc1cc(C2CCN(CCCCNC(=O)c3ccc(NC(=O)c4ccc(Cl)cc4)cc3)CC2)c(C)cc1OCc1ccccn1`, the result was inactive.

On to `CC(=O)Nc1ccc(C(=O)Nc2ccc(-c3cccc(-c4nc5ccc(C(F)(F)F)cc5[nH]4)c3)cc2)cn1`, for which the result was inactive.

On to `Cc1cccc2[nH]c(-c3cccc(-c4ccc(NC(=O)Nc5cccc(C#N)c5)cc4)c3)nc12`, for which the result was inactive.

As to `CN(C)CCN1CCN(CCCN2c3ccccc3Sc3ccc(C(F)(F)F)cc32)CC1`, the outcome was inactive.

Regarding `COc1cc(C)nc2ccc(NC(=O)COCC(=O)Nc3ccc4nc(C)cc(OC)c4c3)cc12`, the outcome was inactive.

As to `Cc1nnc(N2C(=N)SC(=Cc3ccc(-c4ccc(OC(F)(F)F)cc4)o3)C2=O)s1`, the result was inactive.

Regarding `CCCNC(=O)c1cncc(-c2ccc(CNCCCc3ccccc3)cc2)c1`, the result was inactive.

Consider `CC(C)CCN(Cc1cncn1Cc1cccc(C(F)(F)F)c1)C(=O)c1cncc(-c2ccccc2)c1`, for which the outcome was inactive.

Take `COc1ccc(CNCc2ccc(F)cc2)cc1-c1cccc(S(=O)(=O)NCCN2CCCC2)c1`: the result was inactive.

With `CN(C)c1ccc(-c2csc(C(=O)NC3CCN(Cc4ccc(C(C)(C)C)cc4)C3)c2)cc1` (centres undefined), the outcome was inactive.

For the compound `Cc1ccc(S(=O)Cc2ccc(Cl)cc2)cc1` (centres undefined), the outcome was inactive.

`CCN(CC)CCNC(=O)c1ccc(NC(=O)c2cc3c(C)nn(-c4ccc(Cl)cc4)c3s2)cc1`: the outcome was inactive.

With `Cc1cccc(CN2CCCN(Cc3ccc(C(=O)Nc4ccc(Cl)cc4)cc3)CC2)c1`, the outcome was inactive.

As to `OC(CNCc1ccccc1OCc1ccccc1)c1cccc(C(F)(F)F)c1` (centres undefined), the result was inactive.

Take `CS(=O)(=O)CCNCc1ccc(-c2ccc3c(Nc4ccc(Cl)cc4F)ccnc3c2)o1`: the result was inactive.

With `CC1(C)N=C(N)N=C(N)N1OCc1nc(N)nc(Nc2ccccc2)n1`, the result was inactive.

Regarding `CCCCCCNC(=O)c1nn(CCN2CCC(N3CCCC3)CC2)cc1-c1ccc(Cl)c(Cl)c1`, the result was inactive.

Regarding `Cc1cccc(-c2nn(-c3ccccc3)c3[nH]c(=O)c(CNC4CCCC4)cc23)c1`, the result was inactive.

Take `O=C(NC1CCN(c2ccnc3ccccc23)C1)c1cccc(C(F)(F)F)c1` (centres undefined): the outcome was inactive.

As for `CSc1cccc(NC(=O)c2cc3ccccc3oc2=O)c1`, the outcome was inactive.

Turning to `Cc1cc(Nc2cc(Cl)cc(Cl)c2)nc(N)n1`, the result was inactive.
